Reference: PubChem BioAssay (NCI)
Compounds without any hit were thinned out: in the full panel of roughly 83,000, 20% have a hit.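 Plates (96-well) were seeded with cells, treated with compound at one concentration, and incubated for 48 hours before percent growth was determined.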 Unmarked numbers belong to inactive results. Active and inactive are the calls of the source. Rule for the calls: active = growth percent below 10; inactive = the rest.

Tests used:
Assay in all cases: NCI-60 one-dose screen, 48 h (100 = growth as untreated, 0 = no growth, -100 = all killed)
Conditions in all cases: 10 µM unless noted
[1] = tested on: MOLT-4 leukemia
[2] = tested on: SR leukemia
[3] = tested on: RPMI-8226 leukemia
[4] = tested on: OVCAR-8 ovarian
[5] = tested on: OVCAR-5 ovarian
[6] = tested on: OVCAR-4 ovarian
[7] = tested on: SK-OV-3 ovarian
[8] = tested on: IGROV1 ovarian
[9] = tested on: OVCAR-3 ovarian
[10] = tested on: HS 578T breast
[11] = tested on: NCI/ADR-RES ovarian
[12] = tested on: T-47D breast
[13] = tested on: BT-549 breast
[14] = tested on: MDA-MB-435 melanoma
[15] = tested on: SW-620 colon
[16] = tested on: MCF7 breast
[17] = tested on: HCT-116 colon
[18] = tested on: HCC-2998 colon
[19] = tested on: KM12 colon

## O=C(Nc1ccncc1F)c1cn(CC2CC2)c2ccccc12
[1]
  growth: 101%
[2]
  growth: 116%
[3]
  growth: 91.9%
[4]
  growth: 101%
[5]
  growth: 113%
[6]
  growth: 97.7%
[7]
  growth: 105%
[8]
  growth: 109%
[9]
  growth: 110%
[10]
  growth: 98.7%
[11]
  growth: 101%
[12]
  growth: 92.3%
[13]
  growth: 94.4%
[14]
  growth: 106%
[15]
  growth: 105%
[16]
  growth: 94.9%
[17]
  growth: 99.5%
[18]
  growth: 106%
[19]
  growth: 104%

## Cc1cnc(/C=C/C(=O)O)cc1-c1cc2c(cc1C)C(C)(C)CCC2(C)C
[1]
  growth: 85.5%
[2]
  growth: 66%
[3]
  growth: 50.4%
[4]
  growth: 89.5%
[5]
  growth: 104%
[6]
  growth: 85.4%
[7]
  growth: 84.4%
[8]
  growth: 94.4%
[9]
  growth: 57.8%
[10]
  growth: 69.9%
[11]
  growth: 78.7%
[12]
  growth: 80.3%
[13]
  growth: 69%
[14]
  growth: 83.8%
[15]
  growth: 86.6%
[16]
  growth: 21.8%
[17]
  growth: 57.2%
[18]
  growth: 85.3%
[19]
  growth: 57.3%

## COC(=O)[C@H](C[C@H](Cc1ccccc1)NC(=O)c1csc([C@@H](C[C@H](C(C)C)N(C)C(=O)[C@@H](NC(=O)[C@H]2CCCCN2C)C(C)C)OC(C)=O)n1)NC(=O)OCc1ccccc1
[1]
  growth: 16.1% [8.5 µM]
[2]
  growth: -16.9% [8.5 µM] (active)
[3]
  growth: -13.9% [8.5 µM] (active)
[4]
  growth: 22% [8.5 µM]
[5]
  growth: 26.1% [8.5 µM]
[6]
  growth: 40.4% [8.5 µM]
[7]
  growth: 22.9% [8.5 µM]
[8]
  growth: 13% [8.5 µM]
[9]
  growth: -12.2% [8.5 µM] (active)
[10]
  growth: 15.3% [8.5 µM]
[11]
  growth: 8.51% [8.5 µM] (active)
[12]
  growth: 74.1% [8.5 µM]
[13]
  growth: -34.2% [8.5 µM] (active)
[14]
  growth: -33% [8.5 µM] (active)
[15]
  growth: 25.4% [8.5 µM]
[16]
  growth: 29.4% [8.5 µM]
[17]
  growth: -4.29% [8.5 µM] (active)
[18]
  growth: 20.4% [8.5 µM]
[19]
  growth: 3.13% [8.5 µM] (active)

## O=C1NC(=O)C(=Cc2cccn2CCCCCn2c3ccccc3c(=O)c3ccccc32)C(=O)N1
[1]
  growth: 93.3%
[2]
  growth: 86.7%
[3]
  growth: 92%
[4]
  growth: 102%
[5]
  growth: 101%
[6]
  growth: 99.8%
[7]
  growth: 108%
[8]
  growth: 99.4%
[9]
  growth: 105%
[10]
  growth: 106%
[11]
  growth: 99.5%
[12]
  growth: 87.3%
[13]
  growth: 104%
[14]
  growth: 97.7%
[15]
  growth: 105%
[16]
  growth: 84.7%
[17]
  growth: 82.2%
[18]
  growth: 105%
[19]
  growth: 103%

## O=Cc1cn(Cc2ccc(Cl)cc2)c2ccccc12
[1]
  growth: 90.1%
[2]
  growth: 80.9%
[3]
  growth: 77.1%
[4]
  growth: 90.1%
[5]
  growth: -36.7% (active)
[6]
  growth: 57.5%
[7]
  growth: 31.1%
[8]
  growth: 6.46% (active)
[9]
  growth: 63.8%
[10]
  growth: 83.9%
[11]
  growth: 90.6%
[12]
  growth: 24.4%
[13]
  growth: 92.7%
[14]
  growth: 104%
[15]
  growth: 68.1%
[16]
  growth: 55.5%
[17]
  growth: 63.2%
[18]
  growth: 98%
[19]
  growth: 109%

## CC(C)(C)N1CC1C#N (stereo not given)
[1]
  growth: 98.4%
[2]
  growth: 97.6%
[3]
  growth: 99.2%
[4]
  growth: 103%
[5]
  growth: 99.5%
[6]
  growth: 119%
[7]
  growth: 101%
[8]
  growth: 103%
[9]
  growth: 101%
[10]
  growth: 104%
[11]
  growth: 106%
[12]
  growth: 89.3%
[13]
  growth: 103%
[14]
  growth: 108%
[15]
  growth: 103%
[16]
  growth: 100%
[17]
  growth: 100%
[18]
  growth: 98.8%
[19]
  growth: 99.2%

## CC[C@H](C)[C@H](NC(=O)N[C@@H](C)c1ccccc1)C(=O)N(C)[C@H](C[C@@H](OC(C)=O)c1nc(C(=O)N[C@@H](Cc2ccccc2)C[C@H](C)C(=O)OC)cs1)C(C)C
[1]
  growth: 21.7%
[2]
  growth: 3.11% (active)
[3]
  growth: 16.1%
[4]
  growth: 11.6%
[5]
  growth: 17.8%
[6]
  growth: 37.1%
[7]
  growth: 36.1%
[8]
  growth: 24.1%
[9]
  growth: -36.6% (active)
[10]
  growth: 0.903% (active)
[11]
  growth: 50%
[12]
  growth: 76.7%
[13]
  growth: 10.5%
[14]
  growth: -41.7% (active)
[15]
  growth: 16.8%
[16]
  growth: 17.5%
[17]
  growth: 9.92% (active)
[18]
  growth: 23.7%
[19]
  growth: 2.6% (active)

## Brc1ccc2c(c1)c(-c1nc(-c3c[nH]c4ncccc34)cs1)cn2CCN1CCOCC1
[1]
  growth: 41.3%
[2]
  growth: 59.7%
[3]
  growth: 40.1%
[4]
  growth: 45.6%
[5]
  growth: 76.9%
[6]
  growth: 57.3%
[7]
  growth: 84.8%
[8]
  growth: 29.5%
[9]
  growth: 72.9%
[10]
  growth: 66.8%
[11]
  growth: 50.3%
[12]
  growth: 1.14% (active)
[13]
  growth: 77.6%
[14]
  growth: 85.7%
[15]
  growth: 85.8%
[16]
  growth: 18.3%
[17]
  growth: 68.1%
[18]
  growth: 88.7%
[19]
  growth: 40.3%

## C[N+]12CN3CN(CN(C3)C1)C2
[1]
  growth: 123%
[2]
  growth: 138%
[3]
  growth: 88%
[4]
  growth: 100%
[5]
  growth: 82.7%
[6]
  growth: 105%
[7]
  growth: 118%
[8]
  growth: 91.2%
[9]
  growth: 115%
[10]
  growth: 98%
[11]
  growth: 97.9%
[12]
  growth: 93%
[13]
  growth: 113%
[14]
  growth: 101%
[15]
  growth: 96.7%
[16]
  growth: 97.3%
[17]
  growth: 92.8%
[18]
  growth: 99.3%
[19]
  growth: 111%

## CCCCC1(CCC)C(=O)NC(=S)NC1=O
[1]
  growth: 96.8%
[2]
  growth: 126%
[3]
  growth: 104%
[4]
  growth: 128%
[5]
  growth: 102%
[6]
  growth: 95.9%
[7]
  growth: 109%
[8]
  growth: 87.9%
[9]
  growth: 93.3%
[10]
  growth: 111%
[11]
  growth: 102%
[12]
  growth: 92.3%
[13]
  growth: 107%
[14]
  growth: 116%
[15]
  growth: 109%
[16]
  growth: 95.7%
[17]
  growth: 99.2%
[18]
  growth: 106%
[19]
  growth: 109%

## O=C(CCCC1CCCCC1)OCC(Cl)(Cl)Cl
[1]
  growth: 107%
[2]
  growth: 103%
[3]
  growth: 95.7%
[4]
  growth: 110%
[5]
  growth: 120%
[6]
  growth: 105%
[7]
  growth: 101%
[8]
  growth: 106%
[9]
  growth: 104%
[10]
  growth: 103%
[11]
  growth: 102%
[12]
  growth: 101%
[13]
  growth: 117%
[14]
  growth: 111%
[15]
  growth: 107%
[16]
  growth: 95.5%
[17]
  growth: 103%
[18]
  growth: 88.4%
[19]
  growth: 105%

## COc1ccc(/C=C\c2cc(OC)c(OC)c(OC)c2)c(NS(=O)(=O)c2ccc(C)cc2)c1O
[1]
  growth: 20.8%
[2]
  growth: 17.2%
[3]
  growth: 31.5%
[4]
  growth: 25.1%
[5]
  growth: 38.8%
[6]
  growth: 31.5%
[7]
  growth: 25.1%
[8]
  growth: 32.2%
[9]
  growth: -30.9% (active)
[10]
  growth: 39.9%
[11]
  growth: 7.57% (active)
[12]
  growth: 96.4%
[13]
  growth: 30.6%
[14]
  growth: -33.1% (active)
[15]
  growth: 24.9%
[16]
  growth: 14.3%
[17]
  growth: 8.54% (active)
[18]
  growth: 18.7%
[19]
  growth: 3.96% (active)

## COc1cc([C@@H]2c3cc4c(cc3[C@H](OC(C)=O)[C@H]3COC(=O)[C@@H]23)OCO4)cc(OC)c1OC
[1]
  growth: 16.4%
[2]
  growth: 15.6%
[3]
  growth: 23.6%
[4]
  growth: 6.28% (active)
[5]
  growth: 26.4%
[6]
  growth: 29.9%
[7]
  growth: -10.2% (active)
[8]
  growth: 16.8%
[9]
  growth: 13.2%
[10]
  growth: 7.08% (active)
[11]
  growth: -43% (active)
[12]
  growth: 99.2%
[13]
  growth: 8.82% (active)
[14]
  growth: -24.4% (active)
[15]
  growth: 26.8%
[16]
  growth: 13.5%
[17]
  growth: -14.2% (active)
[18]
  growth: -21% (active)
[19]
  growth: -37.1% (active)

## COc1ccc([As]=[As]c2ccc(OC)c(NCS(=O)(=O)O)c2)cc1NCS(=O)(=O)O (stereo not given)
[1]
  growth: -0.189% (active)
[2]
  growth: -1.51% (active)
[3]
  growth: -13% (active)
[4]
  growth: 44%
[5]
  growth: 63.8%
[6]
  growth: 14.9%
[7]
  growth: 91.6%
[8]
  growth: 5.53% (active)
[9]
  growth: 9.01% (active)
[10]
  growth: 6.44% (active)
[11]
  growth: 73.7%
[12]
  growth: -41.9% (active)
[13]
  growth: -12.1% (active)
[14]
  growth: 48.8%
[15]
  growth: -1.05% (active)
[16]
  growth: -67.5% (active)
[17]
  growth: -60.2% (active)
[18]
  growth: 57.5%
[19]
  growth: 72.9%

## C#C[C@]1(OC(=O)CCCCCC)CC[C@H]2[C@@H]3CCC4=CC(=O)CC[C@@H]4[C@H]3CC[C@@]21C
[1]
  growth: 26.1%
[2]
  growth: 17.5%
[3]
  growth: 1.02% (active)
[4]
  growth: 51.9%
[5]
  growth: 65.4%
[6]
  growth: 53.6%
[7]
  growth: 55.1%
[8]
  growth: 42.5%
[9]
  growth: 73%
[10]
  growth: 72%
[11]
  growth: 40.3%
[12]
  growth: 37.8%
[13]
  growth: 34.1%
[14]
  growth: 18.3%
[15]
  growth: 28.1%
[16]
  growth: 76%
[17]
  growth: 12%
[18]
  growth: 49.9%
[19]
  growth: 29.2%
